Laboratory results published in the supplement of paper PMC4466140.

B1: unnamed (peptide)
chain: DKSRPPRPPPKPLHL

target: AgAbp1; test: SPOT peptide array binding signal intensity (averaged, normalized) (arbitrary units (background-subtracted, floor 0; scale differs between SH3 domains)); higher = stronger binding of the SH3 domain to the peptide
Summary of the method: (§1)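 Binding signal is given in arbitrary units that differ between domains and is the normalized, background-subtracted spot intensity averaged across replicates. Each GST-SH3 fusion from one of four yeast species was made in E. coli BL21(DE3), purified on glutathione Sepharose and incubated at 10 μg/ml overnight at 4°C on cellulose-bound synthetic 15-mer peptides in which cysteines were replaced by serines. Detection used anti-GST antibody, an HRP anti-mouse secondary and luminol, followed by imaging and Genespotter quantification.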

Binder | SPOT peptide array binding signal intensity
B1 | 1130

target: AgBbc1; test: as above
Summary of the method: as §1

Binder | SPOT peptide array binding signal intensity
B1 | 193

target: AgBem1-D1; test: as above
Summary of the method: as §1

Binder | SPOT peptide array binding signal intensity
B1 | ≤ 0

target: AgBzz1-D1; test: as above
Summary of the method: as §1

Binder | SPOT peptide array binding signal intensity
B1 | 256

target: AgBzz1-D2; test: as above
Summary of the method: as §1

Binder | SPOT peptide array binding signal intensity
B1 | 134

target: AgCyk3; test: as above
Summary of the method: as §1

Binder | SPOT peptide array binding signal intensity
B1 | ≤ 0

target: AgFus1; test: as above
Summary of the method: as §1

Binder | SPOT peptide array binding signal intensity
B1 | 0.5

target: AgHof1; test: as above
Summary of the method: as §1

Binder | SPOT peptide array binding signal intensity
B1 | 14.2

target: AgHse1; test: as above
Summary of the method: as §1

Binder | SPOT peptide array binding signal intensity
B1 | ≤ 0

target: AgLsb1; test: as above
Summary of the method: as §1

Binder | SPOT peptide array binding signal intensity
B1 | 1.5

target: AgLsb4; test: as above
Summary of the method: as §1

Binder | SPOT peptide array binding signal intensity
B1 | 15

target: AgMyo5; test: as above
Summary of the method: as §1

Binder | SPOT peptide array binding signal intensity
B1 | 62.2

target: AgNbp2; test: as above
Summary of the method: as §1

Binder | SPOT peptide array binding signal intensity
B1 | 62.5

target: AgRvs167; test: as above
Summary of the method: as §1

Binder | SPOT peptide array binding signal intensity
B1 | 1.33

target: AgSho1; test: as above
Summary of the method: as §1

Binder | SPOT peptide array binding signal intensity
B1 | 250

target: AgSla1-D1-D2; test: as above
Summary of the method: as §1

Binder | SPOT peptide array binding signal intensity
B1 | ≤ 0

target: AgSla1-D3; test: as above
Summary of the method: as §1

Binder | SPOT peptide array binding signal intensity
B1 | 9

target: CaAbp1-D1; test: as above
Summary of the method: as §1

Binder | SPOT peptide array binding signal intensity
B1 | 782

target: CaAbp1-D2; test: as above
Summary of the method: as §1

Binder | SPOT peptide array binding signal intensity
B1 | 1940

target: CaBbc1; test: as above
Summary of the method: as §1

Binder | SPOT peptide array binding signal intensity
B1 | 334

target: CaBem1-D1; test: as above
Summary of the method: as §1

Binder | SPOT peptide array binding signal intensity
B1 | 120

target: CaBzz1-D1; test: as above
Summary of the method: as §1

Binder | SPOT peptide array binding signal intensity
B1 | 2800

target: CaBzz1-D2; test: as above
Summary of the method: as §1

Binder | SPOT peptide array binding signal intensity
B1 | 578

target: CaCyk3; test: as above
Summary of the method: as §1

Binder | SPOT peptide array binding signal intensity
B1 | 34.5

target: CaFus1; test: as above
Summary of the method: as §1

Binder | SPOT peptide array binding signal intensity
B1 | ≤ 0

target: CaHof1; test: as above
Summary of the method: as §1

Binder | SPOT peptide array binding signal intensity
B1 | 0.5

target: CaHse1; test: as above
Summary of the method: as §1

Binder | SPOT peptide array binding signal intensity
B1 | 63.2

target: CaLsb1; test: as above
Summary of the method: as §1

Binder | SPOT peptide array binding signal intensity
B1 | ≤ 0

target: CaLsb4; test: as above
Summary of the method: as §1

Binder | SPOT peptide array binding signal intensity
B1 | 471

target: CaMyo5; test: as above
Summary of the method: as §1

Binder | SPOT peptide array binding signal intensity
B1 | 0.5

target: CaNbp2; test: as above
Summary of the method: as §1

Binder | SPOT peptide array binding signal intensity
B1 | 56

target: CaRvs167; test: as above
Summary of the method: as §1

Binder | SPOT peptide array binding signal intensity
B1 | 5.33

target: CaRvs167-3; test: as above
Summary of the method: as §1

Binder | SPOT peptide array binding signal intensity
B1 | 2

target: CaSho1; test: as above
Summary of the method: as §1

Binder | SPOT peptide array binding signal intensity
B1 | 5.5

target: CaSla1-D1-D2; test: as above
Summary of the method: as §1

Binder | SPOT peptide array binding signal intensity
B1 | 458

target: CaSla1-D3; test: as above
Summary of the method: as §1

Binder | SPOT peptide array binding signal intensity
B1 | 14.2

target: ScAbp1; test: as above
Summary of the method: as §1

Binder | SPOT peptide array binding signal intensity
B1 | 516
